Laboratory results: PubChem BioAssay (NCI)
The panel holds about 79,000 compounds, 15% with a hit somewhere; the sample as a whole holds those more often. The source made the active and inactive calls. Rule as the data show it: active = growth inhibition above about 70%; inactive = the rest.

Assays:
[1] = NCI Yeast Anticancer Drug Screen. Data for the rad52 strain (AID 147);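 also: 0% = growth of vehicle-treated control cultures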; details: S. cerevisiae rad52 mutant growth inhibition, stronger effect = higher value
How it was run: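 Growth of repair-deficient yeast cells was compared between compound-treated and vehicle-treated cultures to give percent inhibition.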

[2] = NCI Yeast Anticancer Drug Screen. Data for the wt1 strain (AID 149);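 also: 0% = growth of vehicle-treated wt1 cultures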; details: S. cerevisiae wt1 strain (SPY 50644) growth inhibition, stronger effect = higher value
How it was run: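 Readout: yeast growth inhibition, normalised to vehicle controls, in the wt1 strain exposed to test compounds.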

[3] = NCI Yeast Anticancer Drug Screen. Data for the rad50EPP+ strain (AID 151);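 also: 0% = growth of vehicle-treated control cultures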; details: S. cerevisiae rad50 mutant strain, stronger effect = higher value
How it was run: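 Measured: growth inhibition of rad50EPP+ yeast. Reference: vehicle-treated controls. Screen uses strains with defined genetic alterations in DNA damage repair or cell cycle control.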

[4] = NCI Yeast Anticancer Drug Screen. Data for the mgt1 strain (AID 153); details: S. cerevisiae mgt1 mutant growth inhibition, stronger effect = higher value
How it was run: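 Compounds were applied to mgt1 mutant yeast, and growth was then compared against vehicle-treated control cultures to give percent inhibition.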

[5] = NCI Yeast Anticancer Drug Screen. Data for the rad50 strain (AID 155);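 also: 0% = growth of vehicle-only cultures of the same strain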; details: S. cerevisiae rad50 strain growth inhibition, stronger effect = higher value
How it was run: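 Compounds were tested on a yeast strain with an engineered DNA damage repair alteration; the reported value is growth inhibition normalised to vehicle treatment.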

[6] = NCI Yeast Anticancer Drug Screen. Data for the mec2-1 strain (AID 157); details: S. cerevisiae mec2-1 strain, stronger effect = higher value
How it was run: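 Compounds were applied to mec2-1 yeast cells. Their growth was then compared with that of vehicle-treated cultures to give growth inhibition.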

[7] = NCI Yeast Anticancer Drug Screen. Data for the rad14 strain (AID 159);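 also: 0% = growth of vehicle-treated control cultures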; details: S. cerevisiae rad14 strain growth inhibition, stronger effect = higher value
How it was run: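 Compound-treated yeast with a defined DNA-repair lesion; growth inhibition normalised to vehicle-treated cultures.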

[8] = NCI Yeast Anticancer Drug Screen. Data for the sgs1 mgt1 strain (AID 161);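 also: 0% = growth of cultures given vehicle only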; details: S. cerevisiae sgs1 mgt1 strain, stronger effect = higher value
How it was run: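 Yeast cells carrying a defined DNA-repair defect were exposed to test compounds. Growth inhibition was measured relative to vehicle-treated controls.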

[9] = NCI Yeast Anticancer Drug Screen. Data for the CLN2oe strain (AID 163);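 also: 0% = growth of vehicle-only control cultures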; details: S. cerevisiae CLN2oe strain, stronger effect = higher value
How it was run: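 Cells of an engineered yeast line with disturbed cell-cycle regulation are treated with compound. Inhibition of growth is then calculated relative to the vehicle-treated reference.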

[10] = NCI Yeast Anticancer Drug Screen. Data for the cln2 rad14 strain (AID 165);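 also: 0% = growth equal to vehicle treated cultures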; details: S. cerevisiae cln2 rad14 strain, stronger effect = higher value
How it was run: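 Strain: cln2 rad14 yeast, altered in cell cycle control and DNA damage repair. Read-out: growth inhibition vs vehicle.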

[11] = NCI Yeast Anticancer Drug Screen. Data for the bub3 strain (AID 167); details: S. cerevisiae bub3 mutant strain, stronger effect = higher value
How it was run: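 Growth of a checkpoint-deficient yeast mutant is measured after compound exposure. Values represent inhibition relative to vehicle.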

[12] = NCI Yeast Anticancer Drug Screen. Data for the wt2 strain (AID 169);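 also: 0% = growth of vehicle-treated yeast cultures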; details: S. cerevisiae wt2 strain growth inhibition, stronger effect = higher value
How it was run: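 Growth of compound-treated yeast is measured and expressed as inhibition relative to vehicle-only controls.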

[13] = NCI Yeast Anticancer Drug Screen. Data for the mlh1 strain (AID 171);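 also: 0% = growth of vehicle-treated control cultures of the same strain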; details: S. cerevisiae mlh1 strain growth inhibition, stronger effect = higher value
How it was run: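 Test agents were incubated with yeast bearing a defined DNA damage repair or cell cycle control alteration; values are growth inhibition normalised to vehicle-treated cultures.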

[14] = NCI Yeast Anticancer Drug Screen. Data for the mlh1 rad18 strain (AID 175); details: S. cerevisiae mlh1 rad18 strain growth inhibition, stronger effect = higher value
How it was run: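 A repair-deficient yeast strain is exposed to test compound, and growth is scored relative to vehicle-treated controls.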

[15] = NCI Yeast Anticancer Drug Screen. Data for the rad18 strain (AID 177); details: S. cerevisiae rad18 mutant growth inhibition, stronger effect = higher value
How it was run: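 DNA-repair-defective yeast; compound treatment; growth inhibition scored against vehicle.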

[16] = NCI Yeast Anticancer Drug Screen. Data for the sgs1 strain (AID 173);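 also: 0% = growth of vehicle-only control cultures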; details: S. cerevisiae sgs1 mutant, stronger effect = higher value
How it was run: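 Strain with an altered DNA repair or cell cycle pathway exposed to compound. Growth then measured. Value = inhibition versus vehicle control.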

[17] = at 5.0 µM (retest, dose inferred, filed as 0.5)
[18] = at 50.0 µM (retest, dose inferred, filed as 5.0)

Measured: growth inhibition

CNc1ccc(Cc2c[nH]c3ccccc23)cc1
active: [5]; [18] 76% | [5]; at 50.0 µM 89% | [6]; [18] 86% | [10]; [18] 70% | [11]; [18] 89% | [14]; [18] 79% | [14]; at 50.0 µM 84.8%
inactive: [1]; at 1.2 µM -20% | [1]; at 3.7 µM -35% | [1]; at 11.0 µM -27% | [1]; at 33.0 µM 4% | [1]; at 100.0 µM 22% | [2]; at 1.2 µM -11% | [2]; at 3.7 µM -11% | [2]; at 11.0 µM -17% | [2]; at 33.0 µM -17% | [2]; at 100.0 µM -1% | [3]; at 1.2 µM -36% | [3]; at 3.7 µM -48% | [3]; at 11.0 µM -23% | [3]; at 33.0 µM 26% | [3]; at 100.0 µM 39% | [4]; at 1.2 µM -32% | [4]; at 3.7 µM -28% | [4]; at 11.0 µM -32% | [4]; at 33.0 µM 1% | [4]; at 100.0 µM 25% | [5]; at 1.2 µM -40% | [5]; at 3.7 µM -48% | [5]; [17] 42% | [5]; at 11.0 µM -41% | [5]; at 33.0 µM 14% | [5]; at 100.0 µM 26% | [6]; at 1.2 µM -28% | [6]; at 3.7 µM -15% | [6]; [17] 56% | [6]; at 11.0 µM -23% | [6]; at 33.0 µM -5% | [6]; at 50.0 µM 67.9% | [6]; at 100.0 µM 8% | [7]; at 1.2 µM -21% | [7]; at 3.7 µM -19% | [7]; at 11.0 µM -18% | [7]; at 33.0 µM -5% | [7]; at 100.0 µM -3% | [8]; [17] -13% | [8]; [18] 64% | [9]; at 1.2 µM -8% | [9]; at 3.7 µM -30% | [9]; at 11.0 µM -35% | [9]; at 33.0 µM -19% | [9]; at 100.0 µM -5% | [10]; [17] 27% | [11]; at 1.2 µM -8% | [11]; at 3.7 µM -1% | [11]; [17] 15% | [11]; at 11.0 µM 10% | [11]; at 33.0 µM 7% | [11]; at 100.0 µM 30% | [12]; at 1.2 µM -17% | [12]; at 3.7 µM -24% | [12]; at 11.0 µM -29% | [12]; at 33.0 µM -5% | [12]; at 100.0 µM 13% | [13]; at 1.2 µM -35% | [13]; at 3.7 µM -41% | [13]; at 11.0 µM -25% | [13]; at 33.0 µM 15% | [13]; at 100.0 µM 27% | [14]; [17] 35% | [15]; at 1.2 µM -54% | [15]; at 3.7 µM -64% | [15]; at 11.0 µM -51% | [15]; at 33.0 µM -8% | [15]; at 100.0 µM 20%

O=C(O)c1cccc2cccc(-c3c4ccc(=O)cc-4oc4cc(O)ccc34)c12
inactive: [1]; at 1.2 µM 8% | [1]; at 3.7 µM 33% | [2]; at 1.2 µM -5% | [2]; at 3.7 µM 5% | [2]; at 11.0 µM 54% | [2]; at 33.0 µM 69% | [3]; at 1.2 µM 10% | [3]; at 3.7 µM 29% | [4]; at 1.2 µM 20% | [4]; at 3.7 µM 41% | [5]; at 1.2 µM 29% | [5]; at 3.7 µM 56% | [5]; [17] 29% | [6]; at 1.2 µM 18% | [6]; at 3.7 µM 24% | [6]; [17] 53% | [7]; at 1.2 µM 10% | [7]; at 3.7 µM 13% | [7]; at 11.0 µM 55% | [8]; [17] 1% | [9]; at 1.2 µM 16% | [9]; at 3.7 µM 9% | [10]; [17] 61% | [11]; at 1.2 µM 34% | [11]; at 3.7 µM 69% | [12]; at 1.2 µM 17% | [12]; at 3.7 µM 26% | [12]; at 11.0 µM 48% | [13]; at 1.2 µM 7% | [13]; at 3.7 µM 18% | [13]; at 11.0 µM 63% | [16]; at 1.2 µM 34% | [16]; at 3.7 µM 31% | [14]; [17] 27% | [15]; at 1.2 µM 18% | [15]; at 3.7 µM 23%
active: [1]; at 11.0 µM 79% | [1]; at 33.0 µM 78% | [1]; at 100.0 µM 94% | [2]; at 100.0 µM 94% | [3]; at 11.0 µM 70% | [3]; at 33.0 µM 73% | [3]; at 100.0 µM 93% | [4]; at 11.0 µM 79% | [4]; at 33.0 µM 88% | [4]; at 100.0 µM 96% | [5]; at 11.0 µM 82% | [5]; at 33.0 µM 79% | [5]; [18] 97% | [5]; at 50.0 µM 90.5% | [5]; at 100.0 µM 92% | [6]; at 11.0 µM 85% | [6]; at 33.0 µM 85% | [6]; [18] 94% | [6]; at 50.0 µM 91.5% | [6]; at 100.0 µM 93% | [7]; at 33.0 µM 74% | [7]; at 100.0 µM 93% | [8]; [18] 95% | [9]; at 11.0 µM 70% | [9]; at 33.0 µM 81% | [9]; at 100.0 µM 90% | [10]; [18] 95% | [11]; [17] 72% | [11]; at 11.0 µM 91% | [11]; at 33.0 µM 93% | [11]; [18] 94% | [11]; at 100.0 µM 92% | [12]; at 33.0 µM 85% | [12]; at 100.0 µM 96% | [13]; at 33.0 µM 87% | [13]; at 100.0 µM 91% | [16]; at 11.0 µM 74% | [16]; at 33.0 µM 85% | [16]; at 100.0 µM 95% | [14]; [18] 98% | [14]; at 50.0 µM 90% | [15]; at 11.0 µM 71% | [15]; at 33.0 µM 79% | [15]; at 100.0 µM 94%
